Consider 23 sequences from the OligoGym collection.
Note: reference of the scale not given here.

The first assay has as its target TMED9. As to the kind of experiment: pooled miR-30 sensor sort-seq; sequence = guide strand. The conditions noted are these: shRNA.
Consider TTGAGGTGCCGCATCTGCCAGA, for which the sensor-assay potency score (higher = more potent) was -0.928. On the same count and under the same terms, in the case of TAACACTGTGATTCTGAGGTGC it was 0.27. Still for that read-out and setting: in the case of TCAGTAACTAAGACTCTGCAGG it was -0.549. Still for that read-out and setting: in the case of TTGTCATACAGCTGCGTCCGGT it was -1.2; in that of TTTAGCAGCAATTTCTGCATAG, -0.576. Consider ATGACCATGGTCTCGTCCGGGA, for which the sensor-assay potency score (higher = more potent) was -0.96. Still for that read-out and setting: in the case of TGTCTTTAGCAGCAATTTCTGC it was -1.06; in that of TGGGAAGTGAAAGTGAACCTGC, 0.118; in that of TTGGAGTGAAGACAGATCTGGT, -0.176.

As for TTTCTGGATCTGCTCCACTTGT, the sensor-assay potency score (higher = more potent) is -1.3. The same measure, in the same setting: in the case of TATGACCATGGTCTCGTCCGGG it was -0.321. Same read-out and setting: in the case of TTCACCTCCACAAACATGCCAA it was -0.184.

The next assay has as its target TMEFF2. The description is as above. Conditions: shRNA.
As for TATAGAACACTGTAGTCCTTTT, the sensor-assay potency score (higher = more potent) was -0.956. Still for that read-out and setting: in the case of TAGATCTCTTGTCTTATTCTTT it was -0.31. On the same count and under the same terms, in the case of TTGTCTGAACTGTAGTGCCCTG it was -0.73.

In the case of TTTTTTCACAGTGTTGTCCAGT, the sensor-assay potency score (higher = more potent) was -0.255. As to TCAATATTACACACACACCAGA, the sensor-assay potency score (higher = more potent) was -1.06. Still for that read-out and setting: in the case of TTGTTGTATTGTCTGAACTGTA it was -0.51. Same read-out and setting: in the case of TAGAACACTGTAGTCCTTTTTT it was -1.55. Same read-out and setting: in the case of TACAGGACCGGGAACAACGTAT it was -0.637; in that of TAGCATTCTCTGCATAATCTGT, -0.543; in that of TTGTGTTATCTTGACATCGACC, -0.895. Take TTAAGACATACTGAAATCGTAC: the sensor-assay potency score (higher = more potent) is -0.191.
